IL-1B inflam inh = inflammasome signaling inhibition, IL-1 beta readout; THP-1 LPS/ATP IL-1B secretion, AlphaLISA, 16 h; active compounds read low; activity change, % at 57.5 µM; hit rate 4.7% among 360,000; in the data active = activity change below about -50%; inconclusive = mostly about -30% to -49%; also: % is scaled to controls: 0 for no effect and ±100 for the full control effect
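Secreted IL-1B measured by AlphaLISA bead assay after 16 h compound exposure of THP-1 cells; compounds (final up to 57.5 uM) added 1 h before LPS (250 ng/mL) and ATP (1.25 mM) stimulation; lower signal means less secretion.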
S-ASM inh = human S-ASM enzyme inhibition | placental ASM, HMU-PC fluorogenic substrate, 60 min | hit rate 0.006% among 340,000 | AID 504937 | Potency, µM (doses to about 57.5 µM), without a hit: at the highest dose activity change, negative = inhibition, most hits filed as inhibitors; also: potency is read from the fitted curve at half-maximal effect
Target sequence (P17405 47-631 limits assumed): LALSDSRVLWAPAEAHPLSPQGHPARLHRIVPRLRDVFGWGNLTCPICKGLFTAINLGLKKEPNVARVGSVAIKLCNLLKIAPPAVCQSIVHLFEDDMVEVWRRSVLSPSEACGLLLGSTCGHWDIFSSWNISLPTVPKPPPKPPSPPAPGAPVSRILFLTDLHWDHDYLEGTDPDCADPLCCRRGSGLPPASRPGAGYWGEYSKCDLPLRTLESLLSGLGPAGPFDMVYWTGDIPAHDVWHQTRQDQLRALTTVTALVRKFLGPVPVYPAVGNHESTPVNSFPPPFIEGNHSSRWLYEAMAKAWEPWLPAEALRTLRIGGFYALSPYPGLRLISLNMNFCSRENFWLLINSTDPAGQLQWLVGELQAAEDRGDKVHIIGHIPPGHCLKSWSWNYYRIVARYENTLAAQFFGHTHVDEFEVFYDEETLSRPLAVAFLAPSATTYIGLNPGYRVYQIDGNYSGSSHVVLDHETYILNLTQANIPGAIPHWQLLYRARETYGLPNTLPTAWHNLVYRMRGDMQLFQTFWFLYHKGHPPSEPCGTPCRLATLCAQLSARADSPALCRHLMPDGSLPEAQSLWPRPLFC
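Fluorescence read-out (Ex 386 nm, Em 447 nm) after stopping the reaction at pH 10. Enzyme: ASM from human placenta; substrate HMU-PC0, 9 uM final; 60 min, 37 °C. Compound preincubation 10 min, ambient temperature.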
TGFb SMAD3 inh = inhibitors of TGF-b signaling | HepG2 CAGA-GFP TGF-b/SMAD3 reporter, GFP fluorescence, 18 h; TGF-beta stimulated, 500 pg/mL final | Potency, µM (highest dose often 46.1 µM), inactives show at the top dose activity, negative = inhibition, actives largely listed as inhibitors | hit rate 1.2% among 410,000 | AID 588855; also: potency is read from the fitted curve at half-maximal effect; % is scaled to controls: 0 for no effect and ±100 for the full control effect; nearly all actives have a fitted effect of over 65% in size
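Inhibition of TGF-beta-driven CAGA-GFP reporter expression in HEPG2 cells is measured by cellular GFP fluorescence after 18 h stimulation with 500 pg/mL recombinant TGF-beta in 1% FBS medium at 37 degrees C.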
DT40 TDP1 no CPT = qHTS for Inhibitors of human tyrosyl-DNA phosphodiesterase 1 (TDP1): qHTS in cells in absence of CPT; hit rate 15% among 420,000; DT40 Tdp1-/- hTDP1 cells, no CPT, ATP luminescence, 48 h; Potency, µM (highest dose often 46.2 µM), for the others: top-dose activity change, negative = growth inhibition, most hits filed as inhibitors; also: potency is read from the fitted curve at half-maximal effect; % is scaled to controls: 0 for no effect and ±100 for the full control effect; nearly all actives have a fitted effect of over 55% in size
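Chicken DT40 Tdp1-/- cells stably complemented with human TDP1 were seeded at 400 cells/well with DMSO in place of 20 nM camptothecin. After compound pinning, cells grew at least 48 hr at 37 °C; viability read by CellTiter-Glo luminescence.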
HepG2 tox = counter-screen for TGF-b inhibitors: cytotoxicity in HepG2 cells; hit rate 0.76% among 410,000; HepG2 CAGA-GFP viability, ATP luminescence, 18 h; Potency, µM (doses to about 46.1 µM), inactives show at the top dose activity change, negative = cytotoxicity, actives largely listed as cytotoxic; also: potency is read from the fitted curve at half-maximal effect
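HepG2 CAGA-GFP cells (1000/well, DMEM with 1% FBS) received compound, then TGF-beta at 500 pg/mL final, and were incubated 18 hours at 37 degrees C. Viability was read by CellTiter-Glo luminescence. Media-only wells were set as complete cell-killing and DMSO as no toxicity.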
DT40 TDP1 CPT = DT40-hTDP1 cell growth loss with CPT; Potency, µM (series often up to 46.2 µM), without a hit: at the highest dose activity change, negative = growth inhibition, actives largely listed as inhibitors; hit rate 12% among 420,000; AID 686979; chicken DT40 Tdp1-/-;hTDP1 cells + 20 nM CPT, ATP luminescence, 48 h; also: potency is read from the fitted curve at half-maximal effect; % is scaled to controls: 0 for no effect and ±100 for the full control effect; nearly all actives have a fitted effect of over 55% in size
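Chicken DT40 Tdp1-/- cells complemented with human TDP1, 400 cells/well, exposed to compounds plus 20 nM camptothecin for at least 48 h at 37 C; viability read as ATP content by CellTiter-Glo luminescence.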
* = called active by the depositor; i = inactive; ? = inconclusive; . = no result shown; [ ] = remark or other dose. The list is not random: actives were taken first. Their share in the collection is about 19%. Unless noted, calls follow the shape of the dose curve; as a rule, active = well fitted curve in the direction sought with a large enough effect; inconclusive = small, poorly fitted or top-dose-only effect, or another doubt; inactive = no such curve, though single readings can be large; an effect the other way counts as inactive or inconclusive.

SMILES	IL-1B inflam inh	S-ASM inh	TGFb SMAD3 inh	DT40 TDP1 no CPT	HepG2 tox	DT40 TDP1 CPT
CN(Cc1cccc(C(F)(F)F)c1)Cc1nc(-c2cnccn2)no1	22	4%	-9%	-18%	-5%	17%
CCc1ccc2[nH]c(=O)c(CN(Cc3ccco3)C(=S)NCC3CCCO3)cc2c1 (stereo not given)	-115*	-5%	?	?	-10%	?
COC(=O)c1cnc(Oc2c(Cl)cc(N)cc2Cl)cc1C(F)(F)F	.	-2%	-29%	15µM*	-14%	?
Cc1nnc(SCC(=O)NCc2ccc(F)cc2)[nH]c1=O	19	5%	-9%	-13%	9%	-5%
OCCN1CCN(c2ncnc3scc(-c4ccc(F)cc4)c23)CC1	?	-3%	-19%	4%	-7%	-7%
COc1ccc(C2CC(c3ccc(Br)cc3)=NN2C(=O)CSC2=NCCS2)cc1 (stereo not given)	-65*	-11%	-16%	16µM*	-19%	16µM*
COc1cccc(CC2(CO)CCN(CC3=CC[C@H]4C[C@@H]3C4(C)C)CC2)c1	-55*	-2%	-18%	?	-23%	?
O=C(CSc1nc2ccccc2nc1N1CCOCC1)N1CCN(c2ccccc2)CC1	-27	-1%	?	12µM*	-1%	21µM*
Cc1ccc(NC(=O)CCN2CC(C)OC(C)C2)cc1 (stereo not given)	42	4%	5%	1%	9%	13%
CC(NC(=O)c1cc(S(=O)(=O)N2CCCC2)ccc1Cl)c1ccccn1 (stereo not given)	32	-1%	12%	10%	18%	-7%
Cc1ccc(NCc2cccn2-c2nnc(N3CCC(C(=O)NCc4ccc(F)cc4)CC3)s2)cc1	.	.	.	18µM*	-25%	?
CCOc1c(Br)cc(CNc2ccc(N3CCN(C(C)=O)CC3)cc2)cc1OC	?	0%	?	?	-5%	16µM*
COc1ccccc1N1CCN(C(=O)CCn2cnc3onc(-c4ccc(F)cc4)c3c2=O)CC1	.	.	?	21µM*	-79%	?
Cn1ccnc1C1CCCCN1C(=O)CN1Cc2ccccc2OC(c2ccccc2F)C1 (stereo not given)	.	.	.	?	.	-11%[9.04 µM]
COc1cccc(-c2nc(N3CCC(C)CC3)c3ccccc3n2)c1O	13	?	?	21µM*	6%	18µM*
COc1ccc(NC(=O)COc2coc(CN3CCN(c4ccccc4)CC3)cc2=O)cc1	1	.	62%	?	1%	21µM*
CCOC(=O)N1CCN(C(=O)CSc2ccc3nnc(-c4cccnc4)n3n2)CC1	-28	5%	-6%	18µM*	-7%	?
C=CC[C@H](CC(=O)N[C@H](CO)Cc1ccccc1)C(=O)N[C@@H](COC(=O)[C@@H](CC=C)CC(=O)OC(C)(C)C)Cc1c[nH]c2ccccc12	-13	-10%	11µM*	?	-102%	?
O=C(NCc1ccco1)c1ccc2c(c1)N(Cc1ccc(F)cc1)C(=O)c1ccccc1S2=O (stereo not given)	.	.	-14%	16µM*	-26%	?
CCC/C=C(\CCC)C(NC(=O)c1ccc(C(=O)OC)cc1)c1ccc(C(=O)OC)cc1 (stereo not given)	33	-14%	13%	7.3µM*	-11%	9.2µM*
COc1ccc(-c2n[nH]c(=S)n2-c2ccc3c(c2)OCCO3)cc1	17	-1%	-13%	?	10%	?
CCC(C)n1c(SCc2ccccc2)nc2ccsc2c1=O (stereo not given)	3	-5%	?	21µM*	-8%	?
Cc1cc(-c2nn(-c3ccccc3)cc2/C=C2\SC(N)=NC2=O)ccc1OC(C)C	-8	29%	?	?	-1%	?
CC(C)c1onc(C(=O)NCCc2ccccc2)c1[N+](=O)[O-]	-12	2%	-14%	?	-8%	21µM*
CCC(C)C(=O)Nc1nc2ccc(OC)cc2s1 (stereo not given)	-3	-1%	16%	16µM*	1%	?
SMILES	IL-1B inflam inh	S-ASM inh	TGFb SMAD3 inh	DT40 TDP1 no CPT	HepG2 tox	DT40 TDP1 CPT
CCOC(=O)[C@]12CCC=C1N(Cc1ccc3c(c1)OCO3)C(=O)[C@H](CC(=O)NCCc1ccccc1OC)C2	0	.	.	?	.	?
CCOC(=O)c1sc(NC(=O)CC(C)c2ccccc2)nc1C (stereo not given)	14	4%	-5%	3.7µM*	2%	13µM*
CCn1c(=S)sc2c(=O)n(CC(=O)NC(C)CCc3ccccc3)c(C)nc21 (stereo not given)	9	-10%	15%	29µM*	-9%	?
Cc1nn(C(C)C)c(C)c1CN1CCC(C(=O)Nc2cccc(-c3cccc(F)c3)c2)CC1	-52*	-1%	?	?	11µM*	23µM*
COc1ccc(NC(=O)COc2cc(O)c3c(c2)OC(C)(C)CC3=O)cc1	-19	-1%	12%	?	-13%	?
C[C@H](O)[C@@H]1C(=O)N2CCc3ccc(-c4cccc(F)c4)cc3[C@@H]2C[C@@H]1N(C)S(=O)(=O)c1ccccc1	-52*	-16%	?	?	4%	?
CCCCOCCCNC(=O)C[C@@H]1C[C@@]2(C(=O)OC)CCCCC=C2N(Cc2ccco2)C1=O	4	.	.	16µM*	.	?
Nc1nc2c(ncn2CCC(CO)CO)c(=O)[nH]1	.	.	.	1.7µM*	.	0.67µM*
CCn1cc([N+](=O)[O-])c(=O)c2cc(F)c(N3CCOCC3)cc21	-9	0%	1%	-26%	-3%	?
COc1ccc([C@@H]2C[C@H]3[C@@H](CN2S(=O)(=O)c2ccccc2)C(=O)C[C@@H](c2ccccc2F)N3S(=O)(=O)c2ccc(C)cc2)cc1	16	.	0%	?	0%	-27%
O=S(=O)(c1ccc(Cl)cc1)N1CCCC1c1nc(-c2cccc(Cl)c2)no1 (stereo not given)	8	-7%	-10%	?	-2%	23µM*
COc1cccc(C(C(=O)NC2CCCC2)N2CCN(c3ncccc3C#N)CC2)c1OC (stereo not given)	-12	.	.	16µM*	.	?
c1cc(-c2cc3cc(N4CCOCC4)ccc3o2)cs1	-1	-2%	2%	-4%	3%	1%
Cc1cc(Cl)ccc1OCC(=O)Nc1cccc(-c2nc3ccccc3o2)c1	.	.	-3%	13µM*	3%	?
